{"source": "paper PMC11995724", "about": "“Antibiotic target discovery by integrated phenotypic and activity-based profiling of electrophilic fragments” (Cell chemical biology, 2025)", "note": "Out of some 3,200 compounds screened, about 75 (2%) showed an effect of 50% or more. This excerpt belongs to a sample that is enriched for strong results."}
{"test_system": "T1, S. aureus MSSA476", "T1 construct": "MSSA476", "design": "species or system S. aureus MSSA476 (TSB) or V. cholerae SAD30 (LB); 384-well bacterial growth screen at 25 uM, OD600 relative to DMSO control", "settings": "25 µM; inhibitor", "units": {"% of control remaining": "%"}}
{"smiles": "CCn1c(-c2ccccc2)c(C(=O)CCl)c2ccccc21", "note": "[10-E12, 2-chloro-1-(1-ethyl-2-phenyl-1H-indol-3-yl)ethan-1-one]", "% of control remaining": -0.3125}
{"smiles": "CC(Cl)C(=O)c1ccc(Cl)cc1", "note": "(stereo not shown) [10-O04, 2-chloro-1-(4-chlorophenyl)propan-1-one]", "% of control remaining": 129.063}
{"smiles": "N#Cc1ccc(NC(=O)CCl)cc1Cl", "note": "[4-N03, 2-chloro-N-(3-chloro-4-cyanophenyl)acetamide]", "% of control remaining": 74.7022}
{"smiles": "C=CC(=O)Nc1ccc(C(=O)N2CCC3(CC2)OCCCO3)cc1", "note": "[2-D16, N-(4-{1,5-dioxa-9-azaspiro[5.5]undecane-9-carbonyl}phenyl)prop-2-enamide]", "% of control remaining": 123.586}
